Screens (PubChem)
This is a sample that favours compounds with a hit; in the whole collection about 3.1% have one here.
PAFAH1B2 inh: inhibitors of human PAFAH1B2; P68402; recombinant PAFAH1B2, FP-rhodamine activity probe, fluorescence polarization; inhibition, % at 3.39 µM; 1.2% of 340,000 active; AID 492953;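 active = inhibition above the mean of all tested compounds plus 3 SD, cut at about 24% in these data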;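 note: 0% = enzyme with DMSO and 100% = wells lacking PAFAH1B2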
pPAFAH FP inh: pPAFAH (human) enzyme inhibition; Q13093; recombinant pPAFAH, FP-rhodamine probe fluorescence polarization; inhibition, % at 3.39 µM; 1.5% of 330,000 active; AID 463082;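 active = inhibition above the mean inhibition across the screen plus 3 SD, cut at about 25% in these data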;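 note: inhibitors block binding of the rhodamine activity-based probe so polarization drops; 0% = enzyme with DMSO and 100% = wells lacking pPAFAH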
PAFAH2 inh: PAFAH2 (human) inhibition. recombinant PAFAH2, FP-rhodamine activity probe, fluorescence polarization. inhibition, % at 3.39 µM. 0.99% of 340,000 active. AID 492956;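 active = inhibition above the mean over all tested compounds plus 3 SD, cut at about 30% in these data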;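 note: inhibitors block probe labeling of enzyme so polarization drops; 0% = enzyme with DMSO and 100% = wells lacking PAFAH2 protein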
PAFAH1B3 FP inh: PAFAH1B3 (human) inhibition. Q15102. recombinant PAFAH1B3, FP-rhodamine probe, fluorescence polarization. inhibition, % at 3.39 µM. 0.28% of 340,000 active. AID 492972;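 active = inhibition above the screen-wide average of all tested compounds plus 3 SD, cut at about 25% in these data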;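 note: 0% = enzyme with DMSO only and 100% = wells lacking PAFAH1B3 protein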
Rin1 Abl inh: human Rin1-Abl interaction inhibition; TR-FRET Rin1/Abl binding, biochemical; inhibition, % at 7.35 µM; 0.4% of 360,000 active; AID 588664; in the data active = inhibition above about 5%, passing the limit was not always enough
E coli Lon inh: E. coli protease La inhibition; P0A9M0; purified E. coli Lon protease, fluorescence polarization; inhibition, % at 7.94 µM; 0.42% of 360,000 active; AID 602123; in the data active = inhibition above about 13%, passing the limit was not always enough;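 note: 0% = enzyme with probe and DMSO and 100% = no enzyme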
PAFAH2 FP conf: PAFAH2 (human) inhibition, confirmed; shares compounds with PAFAH2 inh; recombinant PAFAH2, FP-rhodamine activity probe, fluorescence polarization; inhibition, % at 3.39 µM; 65% of 2,300 active;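 active = mean inhibition over three repeats above a set limit taken from the earlier primary screen, cut at about 30% in these data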;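 note: inhibitor blocks binding of rhodamine activity probe so polarization falls; 0% = enzyme with DMSO and 100% = wells lacking PAFAH2 protein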
* hit, by the source's call.

What do the screens show for `CCCCNC(=O)c1onc(CSc2cc(C)cc(C)c2)c1C(=O)O`?
PAFAH1B2 inh: 5; pPAFAH FP inh: -1; PAFAH2 inh: 38*; PAFAH1B3 FP inh: 11; Rin1 Abl inh: 2; E coli Lon inh: -7; PAFAH2 FP conf: 27

Results for CCCNC(=O)C1(C)CCCN(Cc2ccc3c(c2)OCO3)C1 (configuration not stated) ?
Rin1 Abl inh: 4; E coli Lon inh: 10

Results for CC(CCc1ccccc1)NC(=O)COC(=O)c1ccc(NC(=O)CC#N)cc1 (configuration not stated) ?
PAFAH1B2 inh: 3; pPAFAH FP inh: -17; PAFAH2 inh: 54*; PAFAH1B3 FP inh: -1; Rin1 Abl inh: -1; E coli Lon inh: 10; PAFAH2 FP conf: 51*

What do the screens show for `CCC(=O)Nc1nnc(S(=O)(=O)N2c3ccccc3CC2C)s1` (configuration not stated)?
PAFAH1B2 inh: 11; pPAFAH FP inh: 1; PAFAH2 inh: 10; PAFAH1B3 FP inh: 4; Rin1 Abl inh: 2; E coli Lon inh: -1

What do the screens show for `COc1ccccc1/C=N/OC(=O)c1ccc(F)cc1`?
PAFAH1B2 inh: 7; pPAFAH FP inh: 5; PAFAH2 inh: 77*; PAFAH1B3 FP inh: 5; Rin1 Abl inh: -3; E coli Lon inh: -4; PAFAH2 FP conf: 64*

How did C=C1CCC[C@]2(C)C[C@H]3OC(=O)C(CNC(CC)CO)[C@H]3CC12 (some centres not stated) do in these assays?
PAFAH1B2 inh: 19; pPAFAH FP inh: -2; PAFAH2 inh: 26; PAFAH1B3 FP inh: 12; Rin1 Abl inh: -1; E coli Lon inh: -1

Results for Cc1ccc(S(=O)(=O)N2CCOCC2)cc1NC(=O)COC(=O)/C=C/c1ccc(F)cc1 ?
PAFAH1B2 inh: 0; pPAFAH FP inh: 2; PAFAH2 inh: 53*; PAFAH1B3 FP inh: 4; Rin1 Abl inh: -1; E coli Lon inh: 1; PAFAH2 FP conf: 47*

What do the screens show for `Cc1nn2c(-c3ccc(S(=O)(=O)N4CCN(C)CC4)o3)nnc2c2ccccc12`?
PAFAH1B2 inh: 8; pPAFAH FP inh: -1; PAFAH2 inh: 11; PAFAH1B3 FP inh: 11; Rin1 Abl inh: -3; E coli Lon inh: -3

Results for O=C(Nc1nc(-c2ccccc2)cs1)NC1CCCCC1 ?
PAFAH1B2 inh: 6; pPAFAH FP inh: 0; PAFAH2 inh: 30*; PAFAH1B3 FP inh: 4; Rin1 Abl inh: -1; E coli Lon inh: -5; PAFAH2 FP conf: 1

Results for CN1C(=O)C2(NC(=O)c3ccccc3N2C)c2ccccc21 (configuration not stated) ?
PAFAH1B2 inh: 4; pPAFAH FP inh: 0; PAFAH2 inh: 12; PAFAH1B3 FP inh: -1; Rin1 Abl inh: -2; E coli Lon inh: -6

How did N/C(=N\OC(=O)c1cccs1)c1cccc(Br)c1 do in these assays?
PAFAH1B2 inh: 6; pPAFAH FP inh: 9; PAFAH2 inh: 47*; PAFAH1B3 FP inh: -2; Rin1 Abl inh: 1; E coli Lon inh: -2; PAFAH2 FP conf: 42*

What do the screens show for `CN1CCN(C2=C(Cl)C(=O)N(C3CCCCC3)C2=O)CC1`?
PAFAH1B2 inh: 3; pPAFAH FP inh: 4; PAFAH2 inh: 0; PAFAH1B3 FP inh: 4; Rin1 Abl inh: 1; E coli Lon inh: 12

Results for O=c1[nH]c(SCCOc2cccc3ccccc23)nc2ccccc12 ?
PAFAH1B2 inh: 2; pPAFAH FP inh: 3; PAFAH2 inh: -1; PAFAH1B3 FP inh: 3; Rin1 Abl inh: -1; E coli Lon inh: 2

What do the screens show for `Cc1ccc(C)c(S(=O)(=O)N(C)c2ccc(OC(=O)C3CCN(C(=O)Nc4ccccc4)CC3)cc2)c1`?
PAFAH1B2 inh: -1; PAFAH2 inh: 32*; PAFAH1B3 FP inh: 4; Rin1 Abl inh: 1; E coli Lon inh: 12; PAFAH2 FP conf: 17

What do the screens show for `O=C(Nc1ccccc1Cc1ccccc1)c1ccccc1NS(=O)(=O)c1ccc(Cl)s1`?
PAFAH1B2 inh: 2; pPAFAH FP inh: 16; PAFAH2 inh: 10; PAFAH1B3 FP inh: 3; Rin1 Abl inh: 1; E coli Lon inh: -11

Results for CCN(CC)S(=O)(=O)c1ccc(/C=C/C(=O)OCC(=O)NCc2ccc3c(c2)OCO3)cc1 ?
PAFAH1B2 inh: 4; pPAFAH FP inh: 14; PAFAH2 inh: 48*; PAFAH1B3 FP inh: 4; Rin1 Abl inh: 0; E coli Lon inh: -4; PAFAH2 FP conf: 30*

How did CCC(=O)N1CCC1(C)C(=O)Nc1cccc2c1CCCC2 (configuration not stated) do in these assays?
Rin1 Abl inh: -1; E coli Lon inh: 13

What do the screens show for `CCOC(=O)c1n[nH]c2ccccc12`?
PAFAH1B2 inh: 6; pPAFAH FP inh: 2; PAFAH2 inh: -7; PAFAH1B3 FP inh: 4; Rin1 Abl inh: -4; E coli Lon inh: -3

What do the screens show for `CCOC(=O)[C@@H]1[C@H]2COc3cc(OC)ccc3[C@H]2N2C(=O)N(c3cccc(F)c3)C(=O)[C@@]12C`?
PAFAH1B2 inh: 0; pPAFAH FP inh: 4; PAFAH2 inh: 5; PAFAH1B3 FP inh: -2; Rin1 Abl inh: 2; E coli Lon inh: 6

What do the screens show for `CSc1ncc2[nH]c(C(O)c3ccccc3)nc2n1` (configuration not stated)?
PAFAH1B2 inh: 2; PAFAH2 inh: -1; PAFAH1B3 FP inh: 8; Rin1 Abl inh: -2; E coli Lon inh: -4

What do the screens show for `Cc1[nH]c2ccccc2c1C(C#N)(C#N)C1C(=O)c2ccccc2C1=O`?
PAFAH1B2 inh: 9; pPAFAH FP inh: 13; PAFAH2 inh: 31*; PAFAH1B3 FP inh: 8; Rin1 Abl inh: -2; E coli Lon inh: 6; PAFAH2 FP conf: 28

Results for CN(CC(=O)Nc1ccc(Cl)c(Cl)c1)CC(=O)Nc1ccc2c(c1)OCO2 ?
PAFAH1B2 inh: 3; pPAFAH FP inh: 2; PAFAH2 inh: 4; PAFAH1B3 FP inh: 4; Rin1 Abl inh: -1; E coli Lon inh: -1

How did CC(NC(=O)COC(=O)c1cc2ccccc2cc1O)c1ccccc1 (configuration not stated) do in these assays?
PAFAH1B2 inh: -4; PAFAH2 inh: 6; PAFAH1B3 FP inh: -1; Rin1 Abl inh: 2; E coli Lon inh: -6

Results for COc1ccc(CN2C(=O)c3ccccc3C2=O)cc1C(=O)OCC(=O)NC1CCCCC1 ?
PAFAH1B2 inh: -1; pPAFAH FP inh: 21; PAFAH2 inh: 52*; PAFAH1B3 FP inh: 4; Rin1 Abl inh: -4; E coli Lon inh: -2; PAFAH2 FP conf: 45*

How did Cc1ccccc1N1CCN(C2=NC(=O)/C(=C\c3cccs3)S2)CC1 do in these assays?
PAFAH1B2 inh: 1; pPAFAH FP inh: 20; PAFAH2 inh: 41*; PAFAH1B3 FP inh: 6; Rin1 Abl inh: -1; E coli Lon inh: -2; PAFAH2 FP conf: 31*
